The list is not random: actives were taken first. Their share in the collection is about 2.9%.
Mcl1-Bid inh – disrupts binding of human Mcl-1 to Bid peptide; Q07820; TR-FRET Mcl-1/Bid-Dy647 peptide binding, 1536-well; inhibition, % at 21.7 µM; hit rate 0.97% among 220,000; AID 1021;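 active means compounds that cut the binding signal by more than half at the single screening dose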;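 further: His-tagged Mcl-1 with europium anti-His antibody binding Bid BH3 peptide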
Target sequence (Q07820 whole entry, looked up): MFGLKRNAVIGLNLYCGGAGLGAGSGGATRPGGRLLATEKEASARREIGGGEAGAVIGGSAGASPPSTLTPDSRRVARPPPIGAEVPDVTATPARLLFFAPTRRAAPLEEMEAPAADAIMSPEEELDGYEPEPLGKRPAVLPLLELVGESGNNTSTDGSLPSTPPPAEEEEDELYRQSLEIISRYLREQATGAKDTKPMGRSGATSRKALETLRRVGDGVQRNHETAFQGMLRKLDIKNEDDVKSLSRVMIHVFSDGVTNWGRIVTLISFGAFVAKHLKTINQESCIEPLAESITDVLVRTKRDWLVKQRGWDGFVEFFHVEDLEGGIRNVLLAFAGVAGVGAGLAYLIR
Mcl1-Noxa inh – Mcl-1/Noxa interaction inhibition; Q07820; TR-FRET Mcl-1/Noxa peptide binding, 2 h; inhibition, % at 21.7 µM; hit rate 1.5% among 220,000;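 active means compounds that cut the protein-peptide binding signal by more than 50% relative to plate controls in a single-dose test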;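 further: His-tagged Mcl-1 with rhodamine Noxa BH3 peptide and terbium anti-His antibody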
Hck-Nef inh – inhibitors of human Hck kinase activated by Nef | hit rate 0.68% among 220,000 | inhibition, % at 20 µM | P08631 | Recombinant Hck-YEEI plus Nef, Z-Lyte FRET kinase assay;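 active means Hck-Nef kinase inhibition above about 50%, limit read from the data; inactive means inhibition below that limit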
Pf gamet viab – kills late stage P. falciparum gametocytes; hit rate 0.065% among 150,000; P. falciparum stage V gametocytes, ATP luminescence, 24 h; inhibition, % at 10.9 µM;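 active means inhibition above the mean plus 3 SD of compounds within the control limits, set per campaign, cut at about 38% in these data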
14-3-3 Bad PPI – disrupts binding of bovine 14-3-3 zeta to phospho-Bad peptide; inhibition, % at 21.7 µM; AID 781; hit rate 0.71% among 220,000; TR-FRET 14-3-3zeta/Dy647-pBad peptide displacement, 1 h;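 active means inhibition above about 70%, limit read from the data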
Target sequence (P63103 whole entry, looked up): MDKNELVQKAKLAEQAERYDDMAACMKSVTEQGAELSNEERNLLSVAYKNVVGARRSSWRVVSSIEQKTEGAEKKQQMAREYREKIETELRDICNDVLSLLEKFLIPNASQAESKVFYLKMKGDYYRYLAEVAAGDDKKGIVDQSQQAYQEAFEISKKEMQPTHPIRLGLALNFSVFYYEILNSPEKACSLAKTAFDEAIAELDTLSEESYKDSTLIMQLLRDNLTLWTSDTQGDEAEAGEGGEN
Mcl-1 Bim block – disrupts Bim peptide binding to human Mcl-1. Bead-based flow cytometry, Bim peptide-Mcl-1 binding. AID 1009. inhibition, % at 10 µM. hit rate 0.1% among 190,000; in the data active means inhibition above about 40%
Hits are given with their value; . = inactive; / = not tested or not shown; ! = not active in a repeat.

SMILES	Mcl1-Bid inh	Mcl1-Noxa inh	Hck-Nef inh	Pf gamet viab	14-3-3 Bad PPI	Mcl-1 Bim block
O=C(c1cccc(Cl)c1)N1CCC(N2CCC(C(=O)N3CCOCC3)CC2)CC1	.	.	.	.	.	.
CC1=NNC(=O)C1CCC(=O)N/N=C(\C)c1ccccc1 (centres undefined)	.	.	.	/	.	.
CN(CCN(C)C(C)(C)C)C(=O)C(c1ccccc1)c1ccccc1	74	.	.	.	.	/
Cc1ccc(C(C2C(=O)CC(C)(C)CC2=O)C2C(=O)CC(C)(C)CC2=O)s1	.	.	.	/	.	.
COc1cccc(-c2nc(NC(C)C)c3ccccc3n2)c1O	.	.	.	.	.	.
COc1ccc(NC(=O)/C=C/c2ccc(Br)o2)cn1	.	58.3	.	.	.	.
O=C(COc1ccccc1[N+](=O)[O-])Nc1ccc(NC(=O)c2cc3ccccc3o2)cc1	.	.	.	.	90	.
O=C1c2ccccc2C(=O)C1Cc1cccc2ccccc12	89	.	.	/	.	.
O=C(NCCc1ccccn1)c1cc(-c2ccc(Cl)c(Cl)c2Cl)nc2ccccc12	.	.	.	.	.	.
CCN(CC)c1ccc(NC(=O)CCNC(=O)c2ccco2)cc1	.	79.3	.	.	.	.
CN1CCN(C(=S)NC(=O)c2ccc(Cl)cc2)CC1	.	68	.	/	.	.
O=C(CN1CCN(c2ccc(O)cc2)CC1)Nc1cc([N+](=O)[O-])ccc1Cl	.	99.0	.	.	.	.
CCOc1cc(/C=C2\SC(=O)N=C2N)ccc1O	.	52	.	/	.	.
C#CCn1c(=NC(=O)CSC(C)=O)sc2cc(F)ccc21	.	.	.	/	.	.
CCOc1cc(Br)c(Br)c(C=Nc2ccc(NC(C)=O)cc2)c1O	.	51.0	62.6	.	.	.
CC1=CN2C(=N)/C(=C/c3ccc([N+](=O)[O-])o3)C(=O)N=C2S1	.	65	.	.	.	.
Cc1ccc2c(c1)C(=O)CC1(CCCCCC1)O2	.	.	.	/	.	/
CC(=O)Nc1cccc(OCC(=O)Nc2ccccc2)c1	.	.	.	.	.	.
CSc1ccccc1NC(=O)CNCCCN1CCOCC1	89.1	.	.	.	.	/
CC(C)(CO)NC(=O)C(c1ccccc1)c1ccccc1	.	.	.	/	.	.
CC(=O)N1CCN(C(=S)NC(=O)c2c(-c3ccccc3Cl)noc2C)CC1	.	.	.	.	.	.
O=C(NCc1ccco1)c1sc(=S)n2c1[nH]c(=O)c1ccccc12	.	73	.	.	.	.
Cc1c(Cl)cccc1NC(=O)CNC(=O)c1ccco1	/	/	/	.	/	/
COc1ccc(CCn2c(SCC(=O)Nc3cc(C)on3)nc3ccccc3c2=O)cc1OC	.	.	.	/	.	.
COc1ccccc1N=Cc1c(C)c(C#N)c2[nH]c3ccccc3n2c1=O	.	.	53	.	.	.
SMILES	Mcl1-Bid inh	Mcl1-Noxa inh	Hck-Nef inh	Pf gamet viab	14-3-3 Bad PPI	Mcl-1 Bim block
O=C1CCCC(O)=C1C1C2=C(CCCC2=O)OC2=C1C(=O)CCC2	.	.	.	.	.	.
Oc1ccc(/C=N/Nc2cc(N3CCCC3)nc(N3CCCC3)n2)cc1O	.	65	.	.	.	.
CC(C)CCNC(=O)c1cc(S(=O)(=O)N2CCCCC2)ccc1N1CCOCC1	.	.	.	.	.	/
COc1cc(NC(=O)c2noc3c2CCC3)c(OC)cc1Cl	.	62.8	.	/	.	.
FC(F)(F)C1=CC(c2ccccc2)=NCCN1	.	88	.	.	.	.
CNc1ccc(Br)cc(C(=O)/C=C/c2ccc3c(c2)OCO3)c1=O	.	67.7	.	/	.	.
Cc1ccc(NC(=O)CN2C(=O)N/C(=C/c3cc(C)n(-c4cccc(C(=O)O)c4)c3C)C2=O)cc1	.	73	.	.	.	.
O=C(O)C[C@@H]1C(=O)O[C@@H]2C(COC(=O)c3cc(O)c(O)c(O)c3)O[C@@H](OC(=O)c3cc(O)c(O)c(O)c3)[C@@H](OC(=O)c3cc(O)c(O)c4c3[C@H]1[C@H](O)C(=O)O4)[C@H]2OC(=O)c1cc(O)c(O)c(O)c1 (some centres undefined)	76	100	102	/	81	/
CCN(CC)S(=O)(=O)c1ccc(S(=O)(=O)N2CCN(CCC#N)CC2)cc1	.	.	.	/	.	.
COc1cc(CN2CCN(C(=O)CC(C)C)CC2)cc(OC)c1OC	.	.	.	/	79.7	.
O=C(NCCN1CCNCC1)c1ccccn1	.	.	.	/	72.5	.
O=C(O)c1cccc(-c2ccc(/C=N/Nc3ccc([N+](=O)[O-])cc3)o2)c1	.	.	.	.	.	/
COc1ccc(C(CCN2CCOCC2)c2c(O)cc(OC)cc2OC)cc1 (centres undefined)	.	.	.	/	.	/
O=C(O)c1ccc(Cl)c(S(=O)(=O)Nc2ccc3[nH]c(=O)[nH]c3c2)c1	.	56	.	.	.	/
CCOc1ccc2nc(NC(=O)C3CCCN(S(=O)(=O)c4cccc5nonc45)C3)sc2c1 (centres undefined)	59	.	.	/	.	.
Cc1cc(C)c(N)c(C(=O)O)c1	61.0	.	.	/	.	/
CC(C)(C)C1CCc2c(C(=O)NNC(=O)CCC(=O)O)csc2C1 (centres undefined)	.	104	.	/	.	.
CC(C)(C)CC(=O)O/N=C(\N)c1ccccn1	85.4	.	.	.	.	.
O=C(N/N=C/c1cc(Br)c(Br)o1)c1ccc2c(c1)OCCO2	.	57.1	.	.	.	/
O=C(Nc1ccc(F)cc1)Nc1nnc(Cc2ccccc2F)s1	/	/	/	.	/	/
CCOC(=O)N1CCC(NC(=O)C(NS(=O)(=O)c2ccc3c(c2)CCN3C(C)=O)C(C)C)CC1 (centres undefined)	.	.	.	.	.	.
O=C(N(c1ccccn1)c1ccccn1)C12CC3CC(CC(Cl)(C3)C1)C2	.	.	.	.	.	.
Cc1ccc(-c2csc(NC(=O)c3cccc(C)c3)c2C(=O)O)cc1	/	/	/	.	/	/
C=CCSC1=N/C(=C\c2sccc2C)C(=O)S1	.	.	.	.	.	.
COc1cccc(-c2csc(N3CCN(C(=S)Nc4cccc(C)c4)CC3)n2)c1	.	.	.	.	.	.
SMILES	Mcl1-Bid inh	Mcl1-Noxa inh	Hck-Nef inh	Pf gamet viab	14-3-3 Bad PPI	Mcl-1 Bim block
CCCCCCn1c(-c2ccco2)nc2oc3cc(OC)ccc3c(=O)c2c1=O	.	.	.	.	.	.
C/C=C(\C)C(=O)Nc1cccc(C2=NOC3(C2)C[C@@H](C(N)=O)N(C(=O)/C(C)=C/C)C3)c1 (some centres undefined)	.	.	.	/	.	/
CC1CCc2c(C(=O)Nc3ccc(N4CCOCC4)cc3)csc2C1 (centres undefined)	.	67	.	.	.	.
CCN(CC)c1ccc(C=C2C(=O)OC3(CCCCC3)OC2=O)cc1	.	.	.	.	.	.
Cc1ccc(Nc2cc(-n3nc(C)cc3C)ncn2)c(C)c1	.	56.4	.	/	.	.
COc1ccc2c(=O)cc(-c3ccccc3F)oc2c1	.	.	.	.	.	/
O=C(Nc1cc(C(F)(F)F)ccc1N1CCOCC1)c1cccc(F)c1	.	.	.	/	.	.
FC(F)C(F)(F)C1=CC(c2ccccc2)=NCCN1	.	.	.	/	.	.
COCCCNC(=S)N1CCN(c2nc3ccccc3s2)CC1	.	.	.	.	.	.
N=C1/C(=C/c2cccn2Cc2ccc(Cl)cc2)C(=O)N=C2SC=CN12	53.7	.	.	.	.	.
COc1ccc(CN2CCN(C(=O)CN3C(=O)C4C5C=CC(C5)C4C3=O)CC2)c(OC)c1OC (centres undefined)	.	.	.	/	.	.

Screens as filed in PubChem BioAssay.
